# Test results from the supplement of paper PMC6897291.
# Test system: U-2932
# Assay: growth inhibition by drug alone (1 - RLU/untreated control) (fraction); higher = stronger inhibition
# Conditions: 177Lu-lilotomab satetraxetan 0 ug/ml
# Procedure: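 U-2932 ABC-DLBCL cells were pretreated or not for 18 h with 1 ug/ml 177Lu-lilotomab satetraxetan (600 MBq/mg), washed and seeded (3000 cells/well) on 384-well plates pre-printed with the Selleck Cambridge Cancer Compound library. Viability was read by RealTime-Glo luminescence on days 3-6 after seeding. Effect = 1 - RLU/mean RLU of the 48 untreated no-drug control wells per plate; Bliss score = (M-E)/(1-Fa), with E the expected Bliss-additive effect.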
Compound,"growth inhibition by drug alone (10 nM, time (day): 3)","growth inhibition by drug alone (10 nM, time (day): 4)","growth inhibition by drug alone (10 nM, time (day): 5)","growth inhibition by drug alone (10 nM, time (day): 6)","growth inhibition by drug alone (1000 nM, time (day): 3)","growth inhibition by drug alone (1000 nM, time (day): 4)","growth inhibition by drug alone (1000 nM, time (day): 5)","growth inhibition by drug alone (1000 nM, time (day): 6)"
CC(C)[C@]12O[C@H]1[C@@H]1O[C@]13[C@]1(O[C@H]1C[C@H]1C4=C(CC[C@@]13C)C(=O)OC4)[C@@H]2O [Triptolide],0.345,0.52,0.63,0.677,0.959,0.971,0.978,0.982
O=P1(N(CCCl)CCCl)NCCCO1 (stereo not given) [Cyclophosphamide monohydrate],-0.0368,-0.0191,-0.0185,0.00793,-0.0419,-0.0135,-0.0461,-0.0745
N.N.[Cl][Pt][Cl] [Cisplatin],0.0383,0.00908,-0.0126,0.00453,-0.0314,-0.0428,-0.0416,0.0312
CN(C)CCN(C)CCc1ccc(Cl)c(Cl)c1,-0.0253,-0.0155,0.000169,0.0547,-0.0569,-0.0395,-0.0761,-0.214
C=C1C[C@@H]2[C@H](CC[C@]3(C)C(=O)CC[C@@H]23)[C@@]2(C)C=CC(=O)C=C12 [Exemestane],0.0753,0.00319,-0.0809,-0.0708,-0.0344,-0.0359,-0.1,0.0186
